Results on 27 molecules are retold here after the supplement of paper PMC7411640.

Where a name gives a salt, the structure may show the parent alone.

This experiment deals with MDA-MB-468. The experiment can be described thus: phospho-S6 immunofluorescence (DAPI-normalised), per-plate z-score; higher = higher phospho-S6 signal (less pathway suppression). The following applies: co-treatment: lapatinib 1 uM; 24 h. Here is the method:
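GPCR-targeted compound library (MedChemExpress HY-L006) tested on MDA-MB-468 PTEN-null TNBC cells in 384-well plates at 0.1, 1 or 10 uM, combined with vehicle, GDC0941 450 nM or lapatinib 1 uM, for 24 h. Phospho-S6 (S240/244) immunofluorescence normalised to DAPI and expressed as a per-plate z-score; values are the mean of biological triplicates.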
Take `CN(C)CC[C@@H](c1ccc(Cl)cc1)c1ccccn1` [Dexchlorpheniramine (maleate)] (compound 10 µM): the “phospho-S6 immunofluorescence (z-score)” value is -0.08.
The value for `Nc1nc(CC(=O)Nc2ccc(CCNC[C@H](O)c3ccccc3)cc2)cs1` [Mirabegron] (compound 10 µM) was 1.75; that for `CNC[C@H](O)c1ccc(O)c(O)c1` [L-Epinephrine (Bitartrate)] (compound 10 µM) was 2.5; that for `O=c1cc(C(Cl)(Cl)Cl)oc2ccc(Cl)cc12` (compound 10 µM) was -0.11.
The value for `CCn1c(=O)c2c(nc(/C=C/c3ccc(OC)c(OC)c3)n2C)n(CC)c1=O` [Istradefylline] (compound 10 µM) was 0.09; that for `CC[C@H](C)[C@H](NC(=O)[C@H](Cc1ccc(O)cc1)NC(=O)[C@@H]1CCCN1C(=O)[C@@H](NC(=O)[C@@H](N)CCCCN)[C@@H](C)CC)C(=O)N[C@@H](CC(C)C)C(=O)O` [Neuromedin N] (compound 10 µM) was -0.01; that for `CN(C)CCOC(c1ccccc1)c1ccccc1` [Diphenhydramine (hydrochloride)] (compound 10 µM) was -0.09.
The value for `Nc1nc(N)nc(-c2cc(Cl)ccc2Cl)n1` [Irsogladine] (compound 10 µM) was 0.22; that for `COc1cc2c(cc1OC)CC(=O)N(CCCN(C)C[C@H]1Cc3cc(OC)c(OC)cc31)CC2` [Ivabradine (hydrochloride)] (compound 10 µM) was -0.13; that for `CC(C)NCC(O)COc1ccc(CCOCC2CC2)cc1` (configuration not stated) [Betaxolol] (compound 10 µM) was 0.69.
For the molecule `CC(=O)OCC(=O)[C@@]1(O)[C@H](C)C[C@H]2[C@@H]3CCC4=CC(=O)C=C[C@]4(C)[C@@]3(F)[C@@H](O)C[C@@]21C` [Dexamethasone (acetate)] (compound 10 µM), the “phospho-S6 immunofluorescence (z-score)” value worked out at 0.45.
The value for `Cc1nccn1CCC(C(N)=O)(c1ccccc1)c1ccccc1` [Imidafenacin] (compound 10 µM) was 0.38.
To `COc1cc2c(NC3CCN(C(C)C)CC3)nc(N3CCC(F)(F)CC3)nc2cc1OCCCN1CCCC1` (compound 10 µM) belongs 3.34; to `CN(C)CCSSCCNC(=O)C1CCN(C(=O)CSc2ccc(Cl)cc2)CC1` [6H05 (trifluoroacetate)] (compound 10 µM), 2.33.
To `CC(=O)Oc1cc(C(C)C)c(OCCN(C)C)cc1C` [Moxisylyte (hydrochloride)] (compound 10 µM) belongs -0.11.
Consider `Cc1ccc(Sc2ccccc2N2CCNCC2)c(C)c1` [Vortioxetine] (compound 10 µM), for which the “phospho-S6 immunofluorescence (z-score)” value is -7.7.
To `CCCN(CCC)CCc1cccc2c1CC(=O)N2` [Ropinirole (hydrochloride)] (compound 10 µM) belongs 1.04; to `CNCCc1ccccn1` [Betahistine (dihydrochloride)] (compound 10 µM), 0.1; to `CN(C)CCCN1c2ccccc2Sc2ccccc21` [Promazine (hydrochloride)] (compound 10 µM), -1.25.
The value for `CCc1c(C(=O)NCCc2ccc(N3CCCCC3)cc2)[nH]c2ccc(Cl)cc12` (compound 10 µM) was -0.3; that for `C[C@@](N)(C(=O)O)c1ccc(C(=O)O)cc1` (compound 10 µM) was 1; that for `Cc1nc(C#Cc2cccnc2)cs1` [MTEP (hydrochloride)] (compound 10 µM) was -0.65.
The value for `Cc1ccc(C(=O)Nc2ccc(S(=O)(=O)O)c3cc(S(=O)(=O)O)cc(S(=O)(=O)O)c23)cc1NC(=O)c1cccc(NC(=O)Nc2cccc(C(=O)Nc3cc(C(=O)Nc4ccc(S(=O)(=O)O)c5cc(S(=O)(=O)O)cc(S(=O)(=O)O)c45)ccc3C)c2)c1` [Suramin (sodium salt)] (compound 10 µM) was 1.39; that for `CC(C)c1noc(N2CCC(COc3ccc(-c4ccc(S(C)(=O)=O)cc4)nc3)CC2)n1` (compound 10 µM) was -4.91.
Turning to `Cc1c(-c2ccccc2)oc2c(C(=O)OCCN3CCCCC3)cccc2c1=O` [Flavoxate (hydrochloride)] (compound 10 µM), the “phospho-S6 immunofluorescence (z-score)” value came to 0.29.
The value for `CCC(=O)NC[C@@H]1C[C@H]1c1cccc2c1CCO2` [Tasimelteon] (compound 10 µM) was -0.25; that for `C#CCOc1ccc2c(c1)c(-c1ccc(C(C)C)cc1)nc(=O)n2C(C)C` [Calcium-Sensing Receptor Antagonists I] (compound 10 µM) was -4.39.
